{"source": "PubChem BioAssay AID2315", "about": "(National Center for Advancing Translational Sciences (NCATS), 2010)", "note": "Out of some 290,000 compounds screened, about 27,000 (9.3%) were called active. Only a selection was taken, and actives are over-represented in it overall. Unmarked numbers belong to inactive results. Rule as the data show it: active = inhibition mostly above about 28% (no sharp cut-off); inactive = mostly below about 43%."}
{"assay": "A qHTS for Small Molecule Inhibitors of Shiga Toxin; also: 0% is about no effect", "conditions": "Vero cells, Shiga toxin protein synthesis inhibition reporter; at 38.7 µM, stronger effect = higher value"}
{"smiles": "Cc1c(C)n(Cc2ccc(Cl)cc2)c2ccc(C(=O)NCCCN3CCOCC3)cc12", "inhibition": "-12.7%"}
{"smiles": "O=C(Nc1ccnc(-c2ccncc2)n1)c1cccs1", "inhibition": "-8.52%"}
{"smiles": "Cc1ccc(S(=O)(=O)N2CCC3(CC2)OCCO3)c(C)c1", "inhibition": "19.9%"}
{"smiles": "C/C(=N\\NC(=O)c1cccnc1)c1ccc(-c2ccccc2)cc1", "inhibition": "20.1%"}
{"smiles": "CN(C)c1ccc(-c2nnc(-c3cccnc3)o2)cc1", "inhibition": "104% (active)"}
{"smiles": "O=C(C1CC(=O)N(c2ccc(F)cc2)C1)N1CCN(c2ccccc2)CC1", "note": "(centres undefined)", "inhibition": "-5.65%"}
{"smiles": "CC(NC(=O)COC(=O)c1ccc2c(c1)OCO2)c1ccccc1", "note": "(centres undefined)", "inhibition": "17.4%"}
{"smiles": "O=C(NCC1CC1)C1(C(F)(F)F)C/C(=C\\CCO)CCCO1", "note": "(centres undefined)", "inhibition": "2.98%"}
{"smiles": "Cc1cccc(C)c1NC(=O)CN1C(=O)C(C)Oc2ccccc21", "note": "(centres undefined)", "inhibition": "-3.24%"}
{"smiles": "Cc1nc([N+](=O)[O-])cn1CC(=O)Nc1ccc2c(c1)OCO2", "inhibition": "-7.53%"}
{"smiles": "CC(C)c1cc(C(=O)N/N=C/C(Br)=C/c2ccccc2)n[nH]1", "inhibition": "47.5% (active)"}
{"smiles": "CSc1c(SCc2ccccc2)cnn(Cc2ccccc2)c1=O", "inhibition": "10.6%"}
{"smiles": "Cc1nnc(NC(=O)C(c2ccccc2)c2ccccc2)s1", "inhibition": "-9.41%"}
{"smiles": "CC(=O)c1c(Nc2ccccc2)sc(C(=O)c2ccccc2)c1C", "inhibition": "-8.12%"}
{"smiles": "CC(C(=O)NC1CCCCC1)N1C(=O)c2cccc3cccc1c23", "note": "(centres undefined)", "inhibition": "-6.55%"}
{"smiles": "Cc1nc2cc(NC(=O)NCc3ccccc3)ccc2o1", "inhibition": "44.8% (active)"}
{"smiles": "O=C(O)C1CCC(CNS(=O)(=O)c2ccc(Br)cc2)CC1", "note": "(centres undefined)", "inhibition": "-6.36%"}
{"smiles": "CCCc1nn2c(=O)cc(CSCC(=O)Nc3cccc(C)c3)nc2s1", "inhibition": "9.11%"}
{"smiles": "CCc1cccc(NC(=S)N(CCN(C)C)C2CCN(C(C)C)CC2)c1", "inhibition": "-1.09%"}
{"smiles": "CCOc1ccc(OCc2ccc(C(=O)N(C)c3ccccc3)o2)cc1", "inhibition": "13%"}
{"smiles": "O=C(c1cccs1)N(Cc1cc2ccccc2[nH]c1=O)CC1CCCO1", "note": "(centres undefined)", "inhibition": "-16%"}
{"smiles": "CCOc1ccccc1C1CC(c2cccc(NS(C)(=O)=O)c2)=NN1C(=O)c1ccccc1", "note": "(centres undefined)", "inhibition": "3.98%"}
{"smiles": "O=C(c1cnc(Cl)c(Cl)c1)N1CCN(S(=O)(=O)c2ccc(F)cc2)CC1", "inhibition": "1.5%"}
{"smiles": "COC(=O)C1(CCSC)NC(c2ccc(OC)cc2OC)C2C(=O)N(c3cccc(C(C)=O)c3)C(=O)C21", "note": "(centres undefined)", "inhibition": "-5.19%"}
{"smiles": "O=C(NCCc1ccccc1Cl)C1CCC(=O)N(CCCc2ccccc2)C1", "note": "(centres undefined)", "inhibition": "-7.04%"}
{"smiles": "COc1cccc(CNc2ncc(-c3ccccc3)n2C)c1", "inhibition": "20.5% (active)"}
{"smiles": "N#Cc1ccc(C2N=C(c3ccccc3)NO2)cc1", "note": "(centres undefined)", "inhibition": "89.5% (active)"}
{"smiles": "Cc1ccc(C)c(C(=O)N2CCC(n3nccc3NC(=O)C3CC3)CC2)c1", "inhibition": "-24.8%"}
{"smiles": "Cc1c(Cl)cnc(NC(=O)COC(=O)c2ccc(S(=O)(=O)NCc3ccco3)cc2)c1Cl", "inhibition": "-13.9%"}
{"smiles": "COc1ccc(N(CC(=O)N2CCCCCC2)S(=O)(=O)c2ccccc2)cc1", "inhibition": "32.1%"}
{"smiles": "CCOc1ccc(C(=O)Nc2ccc(CN3CCOCC3)cc2)cc1Cl", "inhibition": "9.47%"}
{"smiles": "CCOc1cccc(/C=C/c2ccc3ccccc3n2)c1OC(C)=O", "inhibition": "50.8%"}
{"smiles": "Cc1cc(C)cc(NC(=O)CN2C(=O)c3ccccc3C2=O)c1", "inhibition": "-7.16%"}
{"smiles": "O=C(NC1=NCCS1)c1ccc(Cl)s1", "inhibition": "149% (active)"}
{"smiles": "c1ccc(CCc2nc(-c3ccncc3)no2)cc1", "inhibition": "60.1% (active)"}
{"smiles": "COc1cc(C)cc(CN2CCC(Cc3ccccc3)CC2)c1O", "inhibition": "-4.61%"}
{"smiles": "CC(=N\\NC(=O)c1cc(Br)ccc1O)/C(=N/O)C(=O)Nc1ccccc1", "inhibition": "27.5%"}
{"smiles": "O=C1NC(c2ccccc2)Oc2ccccc21", "note": "(centres undefined)", "inhibition": "-5.27%"}
{"smiles": "COc1ccc(C2=Nn3c(nnc3-c3ccccc3O)SC2)cc1", "inhibition": "42.8% (active)"}
{"smiles": "NS(=O)(=O)c1ccc(NC(=O)COC(=O)c2c3c(nc4ccccc24)/C(=C\\c2ccc4c(c2)OCO4)CCC3)cc1", "inhibition": "3.72% (active)"}
{"smiles": "O=C(Cn1cnc2c(cnn2-c2ccccc2)c1=O)NCc1ccccc1", "inhibition": "31.9%"}
{"smiles": "O=C(O)c1c(NC(=O)N2CCCC2)sc2c1CCCC2", "inhibition": "36.9%"}
{"smiles": "COC(=O)N/N=C/c1cn(CCCOc2ccc(C)cc2)c2ccccc12", "inhibition": "37.2% (active)"}
{"smiles": "CSc1cccc(NC(=O)CN2C(=O)COc3ccc(S(=O)(=O)N4CCOCC4)cc32)c1", "inhibition": "10.9%"}
{"smiles": "Cn1ccnc1SCC(=O)Nc1ccc2c(c1)OCCO2", "inhibition": "7.65%"}
{"smiles": "Nc1nnc(SCCN2C(=O)c3ccccc3S2(=O)=O)s1", "inhibition": "-8.37%"}
{"smiles": "CCC(=O)Nc1cccc(NC(=O)CSc2nnnn2C2CCCC2)c1", "inhibition": "-2.63%"}
{"smiles": "Cc1ccc(SCCC(=O)NC(C(C)C)C(C)C)cc1", "inhibition": "-4.72%"}
{"smiles": "O=Cc1ccc(OCc2cn3ccccc3n2)cc1", "inhibition": "57.2% (active)"}
{"smiles": "O=C(NCc1cccnc1)Nc1ccccc1F", "inhibition": "19.6%"}
{"smiles": "O=C(NCCOc1ccccc1)c1ccccc1", "inhibition": "42.2%"}
{"smiles": "O=c1[nH]c2ccc(S(=O)(=O)N3CCCC3)cc2[nH]1", "inhibition": "-12.3%"}
{"smiles": "COc1cccc(NC(=O)CN2CCN(c3nc(-c4cccc(OC)c4)cs3)CC2)c1", "inhibition": "-2.33%"}
{"smiles": "O=C(NC(Cc1ccccc1)C(=O)O)/C(=C\\c1ccccc1)NC(=O)c1ccco1", "note": "(centres undefined)", "inhibition": "-11.9%"}
{"smiles": "O=C(O)/C=C/C(=O)Nc1ccc(F)cc1F", "inhibition": "-11.9%"}
{"smiles": "O=Cc1c(NCCCN2CCCC2=O)c2ccccc2[nH]c1=O", "inhibition": "7.22%"}
{"smiles": "O=C(Cc1cccc2ccccc12)Nc1ccc2oc(-c3ccccc3)nc2c1", "inhibition": "74.8% (active)"}
{"smiles": "COc1ccc(S(=O)(=O)/N=C2\\C=C(NS(=O)(=O)c3ccccc3)C(=O)c3ccccc32)cc1", "inhibition": "61.3% (active)"}
{"smiles": "O=C(CN1CCCCCC1)Nc1ccc(S(=O)(=O)N2CCCCC2)cc1", "inhibition": "-3.01%"}
{"smiles": "COc1ccc(-c2csc(NC3OC(=O)c4ccccc43)n2)cc1", "note": "(centres undefined)", "inhibition": "41.6% (active)"}
{"smiles": "C=CCc1cc(S(=O)(=O)c2ccc(O)c(CC=C)c2)ccc1O", "inhibition": "-18%"}
{"smiles": "C/C(CC(=O)Nc1cccc(F)c1)=N\\NC(=O)C(=O)NC1CCCCC1", "inhibition": "-4.86%"}
{"smiles": "CCOc1ccc(Nc2oc(Cc3ccccc3)nc2C#N)cc1", "inhibition": "58.5% (active)"}
{"smiles": "Fc1ccccc1OCCSc1nc2ccccc2o1", "inhibition": "110% (active)"}
{"smiles": "Cc1cc(=O)oc2c(C)c(OC(C)C(=O)NC3CCN(Cc4ccccc4)CC3)ccc12", "note": "(centres undefined)", "inhibition": "-5.37%"}
{"smiles": "S=C(NCCc1ccccc1)Nc1ccccc1", "inhibition": "57.4% (active)"}
{"smiles": "CC(C)[C@H](NC(=O)N1CCn2c1nc1ccccc12)C(=O)NCCc1ccccc1", "inhibition": "31.8%"}
{"smiles": "CNS(=O)(=O)c1cccc(C(=O)NC2CCCc3ccccc32)c1", "note": "(centres undefined)", "inhibition": "2.04%"}
{"smiles": "CN1CCN(CC(=O)Nc2sc3c(c2C#N)CCC(C(C)(C)C)C3)CC1", "note": "(centres undefined)", "inhibition": "-10.4%"}
{"smiles": "CCOC(=O)CNC(=O)CSc1ncccc1-c1nc2ccccc2[nH]1", "inhibition": "-7.03%"}
{"smiles": "Cc1ccc(C(=O)NC(C)c2ccccc2)cc1Br", "note": "(centres undefined)", "inhibition": "38.4%"}
{"smiles": "COc1cccc(C(=O)Nc2nnc(S(=O)(=O)N3CCOCC3)s2)c1", "inhibition": "7.84%"}
{"smiles": "CNC(=O)c1ccc(NC(=O)c2cccc(C(F)(F)F)c2)cc1", "inhibition": "-2.63%"}
{"smiles": "O=C(c1ccc(F)cc1)n1cc(C(=S)N2CCOCC2)c2ccccc21", "inhibition": "-2.34%"}
{"smiles": "COc1ccc2c(c1OC)C(=O)c1ccccc1C2=O", "inhibition": "16.6%"}
{"smiles": "COC(=O)[C@@H]1CC(O)CN1C(=O)C12CC3CC(CC(C3)C1)C2", "note": "(some centres undefined)", "inhibition": "4.2%"}
{"smiles": "O=S(=O)(c1ccccc1)N1CN(Cc2ccc(F)cc2)c2nc3ccccc3nc21", "inhibition": "45.9% (active)"}
{"smiles": "CC(=O)NC(CC(=O)Nc1nc(-c2ccccc2)c(C(C)=O)s1)c1ccccc1", "note": "(centres undefined)", "inhibition": "-5.9%"}
{"smiles": "CCOC(=O)c1ccccc1NC(=O)CC1Nc2ccccc2NC1=O", "note": "(centres undefined)", "inhibition": "-1.95%"}
{"smiles": "COc1ccc(/C(C)=N/NC(=O)c2ccc3nc[nH]c3c2)cc1", "inhibition": "-11.9%"}
{"smiles": "CCc1nc(Nc2ccc(NC(C)=O)cc2)c2oc3ccccc3c2n1", "inhibition": "-2.91%"}
{"smiles": "COc1ccc(N2CCN(S(=O)(=O)c3ccc4c(c3)NC(=O)C(C)C(=O)N4)CC2)cc1", "note": "(centres undefined)", "inhibition": "-6.85%"}
{"smiles": "O=C(O)/C=C/c1ccc2c(c1)OCCO2", "inhibition": "-2.74%"}
{"smiles": "CC(C)[C@@H](NC(=O)OC(C)(C)C)C(=O)NCC1CCC(C(=O)N[C@@H](Cc2ccccc2)C(=O)O)CC1", "note": "(some centres undefined)", "inhibition": "2.35%"}
{"smiles": "CC(=O)Oc1cccc(C(=O)Nc2ccccc2NC(=O)c2cccc(OC(C)=O)c2)c1", "inhibition": "-7.51%"}
{"smiles": "O=C(NC1CCN(S(=O)(=O)c2ccc(F)cc2)CC1)c1ccccc1", "inhibition": "-7.58%"}
{"smiles": "c1ccc(-c2cn3c(n2)CCc2ccc4cccnc4c2-3)cc1", "inhibition": "-6.84%"}
{"smiles": "O=C(NCCc1ccccc1)c1ccc(NC2=NC3CS(=O)(=O)CC3S2)cc1", "note": "(centres undefined)", "inhibition": "3.05%"}
{"smiles": "COC(=O)Cc1ccc(NC(=S)NCc2ccccc2)cc1", "inhibition": "-2.18%"}
{"smiles": "Cc1cccc(NS(=O)(=O)c2ccc(C(=O)NCC(C)(C)N3CCOCC3)cc2)c1C", "inhibition": "-13%"}
{"smiles": "Cc1nc(/N=C(\\N)NC(=O)NC2CCCCC2)nc2ccccc12", "inhibition": "30.3% (active)"}
{"smiles": "NC(=O)C1CCCN(CC(=O)N2CCN(c3ccccc3)CC2)C1", "note": "(centres undefined)", "inhibition": "-5.2%"}
{"smiles": "COc1ccc(S(=O)(=O)Nc2ccc(O)c(Sc3nc4ccccc4s3)c2)cc1", "inhibition": "-14.7%"}
{"smiles": "COc1cccc(NS(=O)(=O)c2ccc(-c3coc(C)n3)cc2)c1", "inhibition": "-7.18%"}
